Type in all cases: functional
Test [1] deals with Plasmodium falciparum. The test can be described thus: GSK_TCMDC: Inhibition of Plasmodium falciparum 3D7 in whole red blood cells, using parasite LDH activity as an index of growth. Test compounds present at 2uM.
Test [2] relates to Plasmodium falciparum. The test can be described thus: GSK_TCMDC: Inhibition of Plasmodium falciparum Dd2 in whole red blood cells, using parasite LDH activity as an index of growth. Test compounds present at 2uM.
The next test concerns HepG2. The test can be described thus: GSK_TCMDC: Percent inhibition of human HepG2 cell line. Test compounds present at 10uM.

Structures are written as SMILES.

For the compound `CNCc1ccc(CN(C)c2nc(N)c3cc(OC)c(OC)cc3n2)cc1.O=C(O)C(F)(F)F`, the results for the Inhibition in the test with Plasmodium falciparum [1], in the test on Plasmodium falciparum [2] and in the test with HepG2 were 96%, 3% and 12%, respectively.

In the case of `CCNc1nc(OCC(F)(F)F)nc(N(c2ccccc2)c2ccccc2)n1`, the Inhibition with Plasmodium falciparum [1] turned out to be 100%; in the test on Plasmodium falciparum [2] it was 83%; in the test with HepG2, 5%.

On to `O=C(O)C(F)(F)F.Oc1ccc(CCCNc2nc(NCc3cccc4ccccc34)nc(NC3CCNCC3)n2)cc1`, for which the Inhibition is reported as 91% in the test on Plasmodium falciparum [1], 0% in the test on Plasmodium falciparum [2] and 8% in the test on HepG2.

For `Cl.N=c1n(Cc2ccccc2)c2ccccc2n1CC(O)c1ccc(Cl)cc1` (stereo not drawn), the Inhibition in the test with Plasmodium falciparum [1] was determined as 96%; in the test with Plasmodium falciparum [2], 75%; in the test on HepG2, 26%.

Regarding `Cc1cc(N(C)C)nc(Nc2ccc(NC(=O)c3ccccc3C)cc2)n1`, the Inhibition with Plasmodium falciparum [1] amounted to 93%; in the test on Plasmodium falciparum [2], 16%; in the test with HepG2, 0%.

As to `O=C(NCCCN1CCCCC1)c1cccc(Nc2nccc(Nc3ccc(Oc4ccccc4)cc3)n2)c1`, the Inhibition was 96% in the test with Plasmodium falciparum [1], 12% in the test with Plasmodium falciparum [2] and 47% in the test on HepG2.

In the case of `CN(C)c1nc(NCc2ccccc2)nc(N/N=C/c2cc([N+](=O)[O-])ccc2O)n1`, the Inhibition is 100% in the test on Plasmodium falciparum [1], 90% with Plasmodium falciparum [2] and 48% with HepG2.

For `Cl.O=[N+]([O-])c1ccc(-c2nc3cc(C4=NC5CCCCC5N4)ccc3[nH]2)cc1` (stereo not drawn), the Inhibition in the test with Plasmodium falciparum [1] is 100%; in the test with Plasmodium falciparum [2] it was 30%; with HepG2 it was 0%.

Turning to `Cc1cc(Cl)ccc1NC(=O)NCCCCCN1CCC(c2c[nH]c3ccccc23)CC1`, the results for the Inhibition in the test with Plasmodium falciparum [1], in the test with Plasmodium falciparum [2] and in the test with HepG2 were 91%, 8% and 59%, respectively.

In the case of `CNC(=O)c1cnc(Nc2ccc(N3CCOCC3)cc2)nc1Nc1cccc(OC)c1.O=C(O)C(F)(F)F`, the figures for the Inhibition in the test on Plasmodium falciparum [1], with Plasmodium falciparum [2] and in the test with HepG2 were 96%, 41% and 2%, respectively.

For `CS(=O)(=O)CCNCc1ccc(-c2ccc3c(Nc4ccc(Cl)cc4F)ccnc3c2)o1`, the Inhibition in the test with Plasmodium falciparum [1] turned out to be 99%; with Plasmodium falciparum [2] it was 98%; with HepG2, 6%.

In the case of `Oc1c(Cl)cc(Nc2nccc(Nc3ccc(Oc4ccccc4)cc3)n2)cc1Cl`, the Inhibition amounted to 99% in the test with Plasmodium falciparum [1], 26% in the test with Plasmodium falciparum [2] and 8% with HepG2.

Take `Cc1c(-c2cccc(CNCCc3ccc(Cl)cc3)c2)cnc(N)c1C.Cl`: the Inhibition stood at 87% in the test with Plasmodium falciparum [1], 30% with Plasmodium falciparum [2] and 9% in the test with HepG2.

As to `COC(=O)c1cccc(CNCc2ccc(-c3cccc(-c4nc5ccccc5[nH]4)c3)cc2)c1.O=C(O)C(F)(F)F`, the Inhibition is on record as 100% in the test with Plasmodium falciparum [1], 46% with Plasmodium falciparum [2] and 5% with HepG2.

As for `O=C(Nc1ccc2c(c1)CN(Cc1ccc(N3CCCC3)o1)CCC2)c1ccoc1.O=CO`, the Inhibition in the test with Plasmodium falciparum [1] was 89%; with Plasmodium falciparum [2], 76%; with HepG2, 4%.

Turning to `Cc1ccc(NC(=O)c2cc([N+](=O)[O-])ccc2NCc2cccnc2)cc1Cl`, the Inhibition was 86% with Plasmodium falciparum [1], 58% in the test on Plasmodium falciparum [2] and 9% with HepG2.

Take `CCCCNCc1ccc(-c2nc(CN(Cc3ccc(Cl)c(Cl)c3)S(=O)(=O)c3ccc(NC(C)=O)cc3)cs2)cc1.O=C(O)C(F)(F)F`: the Inhibition with Plasmodium falciparum [1] is listed as 96%; with Plasmodium falciparum [2], 20%; in the test on HepG2 it was 30%.

For `CCOc1ccc(S(=O)(=O)N(C)c2ccc(OCC(=O)Nc3nccs3)cc2)cc1`, the results for the Inhibition with Plasmodium falciparum [1], in the test on Plasmodium falciparum [2] and in the test on HepG2 were 95%, 4% and 8%, respectively.

Regarding `O=C(Nc1cccc(-c2csc(-c3nc4ccccc4[nH]3)c2)c1)c1cc(=O)c2ccccc2[nH]1`, the Inhibition with Plasmodium falciparum [1] was 98%; in the test with Plasmodium falciparum [2], 39%; in the test on HepG2 it was 41%.

For the compound `O=C(Nc1ccc(Cn2ncc(N3CCCNCC3)c(Cl)c2=O)cc1)Nc1cc(C(F)(F)F)cc(C(F)(F)F)c1.O=C(O)C(F)(F)F`, the Inhibition turned out to be 100% with Plasmodium falciparum [1], 29% in the test on Plasmodium falciparum [2] and 25% in the test on HepG2.

As for `NC(=O)c1cccc(C(=O)Nc2ccc(-c3cccc(-c4nc5cc(C(F)(F)F)ccc5[nH]4)c3)cc2)c1`, the Inhibition in the test on Plasmodium falciparum [1] was determined as 100%; in the test on Plasmodium falciparum [2], 86%; in the test on HepG2, 74%.

`CN(C)CCN1CCN(Cc2cccc(-c3csc(-c4nc5ccccc5[nH]4)c3)c2)CC1.O=C(O)C(F)(F)F`: the Inhibition in the test on Plasmodium falciparum [1] worked out at 100%; with Plasmodium falciparum [2], 97%; with HepG2, 28%.

`COc1cc(OC)c(NC(=O)COc2ccc(C)cc2)cc1Cl`: the figures for the Inhibition in the test with Plasmodium falciparum [1], in the test on Plasmodium falciparum [2] and with HepG2 were 86%, 90% and 0%, respectively.

Consider `CC1C(c2cccc(Cl)c2)OCC(C)(C)N1C(=O)CCN1CCCCC1.Cl` (stereo not drawn), for which the results for the Inhibition in the test on Plasmodium falciparum [1], in the test on Plasmodium falciparum [2] and in the test with HepG2 were 88%, 5% and 2%, respectively.

Take `COc1ccccc1NC(=O)c1cc(C(=O)c2cc(Cl)ccc2O)cn(-c2ccccc2OC)c1=O`: the Inhibition was found to be 92% in the test with Plasmodium falciparum [1], 31% with Plasmodium falciparum [2] and 9% in the test on HepG2.

In the case of `COc1ccc(Nc2ncc3c(-c4cccc(NC(=O)Cc5cccnc5)c4)c[nH]c3n2)cc1OC`, the Inhibition in the test with Plasmodium falciparum [1] was 98%; with Plasmodium falciparum [2], 85%; in the test with HepG2 it was 27%.

These data come from ChEMBL document CHEMBL1157539, “Thousands of chemical starting points for antimalarial lead identification” (Nature, 2010).
